# High-throughput results deposited in PubChem BioAssay by National Center for Advancing Translational Sciences (NCATS).
# AmpC inh detg: blocks E. coli AmpC beta-lactamase in detergent assay. P00811. AmpC hydrolysis of nitrocefin, absorbance 480 nm, 0.01% Triton. Potency, µM (highest dose often 114 µM), hits mostly inhibitors. actives 0.041% (n = 370,000); further: nearly all actives have a fitted effect of over 25% in size
# Target sequence (P00811 whole entry, looked up): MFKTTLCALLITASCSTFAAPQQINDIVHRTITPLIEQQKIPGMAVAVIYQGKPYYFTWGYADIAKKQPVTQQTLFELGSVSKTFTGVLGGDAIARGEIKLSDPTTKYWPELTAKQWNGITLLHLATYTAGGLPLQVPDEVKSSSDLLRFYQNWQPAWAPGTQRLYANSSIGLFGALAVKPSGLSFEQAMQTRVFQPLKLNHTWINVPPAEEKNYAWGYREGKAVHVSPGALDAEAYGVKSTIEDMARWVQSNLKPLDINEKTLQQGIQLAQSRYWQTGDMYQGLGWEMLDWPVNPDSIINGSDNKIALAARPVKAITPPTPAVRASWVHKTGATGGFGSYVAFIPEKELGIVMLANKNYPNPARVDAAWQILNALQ
#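 20 mM phosphate pH 7.0 + 0.01% (detergent screen) or 0.0001% Triton X-100; 5.3 nM AmpC reagent; cpd preinc 15 min RT; nitrocefin (800 uM stock) to start; A480 q20 s × 4 min; Activity was normalised to no-enzyme and no-compound control wells.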
# Vaccinia Venus: inhibitors of vaccinia virus (Venus reporter) | Vaccinia virus Venus reporter expression, fluorescence | Potency, µM (highest dose often 36.5 µM), usual class: inhibitors | actives 0.46% (n = 330,000) | AID 720580; calls by dose curve; tested in A549 cells; further: nearly all actives have a fitted effect of over 30% in size
# AmpC inh no detg: AmpC beta-lactamase inhibition without detergent; P00811; AmpC nitrocefin hydrolysis, absorbance 480 nm, 0.0001% Triton; Potency, µM (series often up to 57.1 µM), usual class: inhibitors; actives 0.52% (n = 330,000); further: nearly all actives have a fitted effect of over 20% in size
#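 20 mM phosphate pH 7.0 + 0.01% (detergent screen) or 0.0001% Triton X-100; 5.3 nM AmpC reagent; cpd preinc 15 min RT; nitrocefin (800 uM stock) to start; A480 q20 s × 4 min; Activity was normalised to no-enzyme and no-compound control wells.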
# VACV mCherry inh: inhibitors of vaccinia virus infection (mCherry reporter signal); Vaccinia virus mCherry reporter infection, fluorescence; Potency, µM (series often up to 36.5 µM), usual class: inhibitors; actives 0.63% (n = 310,000); AID 720579; calls by dose curve; tested in A549 cells; further: nearly all actives have a fitted effect of over 35% in size
# Numbers stand for hits; - = inactive; ? = inconclusive; . = no result given; [ ] = another dose, or the depositor's remark. In the library only some 1.1% were active in any assay of this set; here they are far more common. Unless noted, the call rests on the fitted dose curve; in most records, active means well fitted curve in the direction sought with a large enough effect; inconclusive means small, poorly fitted or top-dose-only effect, or another doubt; inactive means no such curve, though single readings can be large; an effect the other way counts as inactive or inconclusive.
SMILES,AmpC inh detg,Vaccinia Venus,AmpC inh no detg,VACV mCherry inh
Cc1cc(NC(=O)CSCC(=O)OCC(=O)Nc2ccc(OC(F)F)cc2)no1,-,.,-,.
N#Cc1nc(N2CCCC2)nc(N(c2ccccc2)c2ccccc2)n1,.,-,.,-
NCc1cn(Cc2ccccc2)nc1-c1ccccc1,.,-,.,-
CN(C(=O)c1cnn(-c2nccc(-c3ccccc3C(F)(F)F)n2)c1C1CC1)C1CCOC1 (stereo not drawn),.,-,.,-
CCCCCCCCNc1ccc(/C=C/c2ccnc3ccccc23)cc1,.,-,.,-
COc1ccccc1-c1c(C)nn2c(N3CCC(C)CC3)cc(C)nc12,-,-,-,-
O=C(CN1Cc2ccccc2OC(c2ccsc2)C1)N1CCN(Cc2ccc3c(c2)OCO3)CC1 (stereo not drawn),.,-,.,-
O=c1c(C(c2ccccc2)c2c(O)sc3ccccc3c2=O)c(O)sc2ccccc12,-,-,16µM,-
CCOC(=O)c1cc2c(ccn2C)n1CC(=O)N1C(C)CCCC1C (stereo not drawn),-,.,-,.
Cc1ncc2c(c1CNC(=O)c1ccc3c(c1)OCO3)CCN(C(=O)c1ccc3ccccc3c1)C2,.,-,.,-
CCOC(=O)c1c(NC(=O)C(C)OC(=O)C2=COCCO2)sc2c1CCCC2 (stereo not drawn),-,.,-,.
CCN1CCN(Cc2ccc(NC(=O)c3ccc(C)c(NC(=O)C(=O)c4c[nH]c5ccccc45)c3)cc2C(F)(F)F)CC1,?,10µM,-,11.2µM
CCCCC(=O)N(Cc1ccc(-c2ccccc2-c2nn[nH]n2)cc1)[C@@H](C(=O)O)C(C)C,.,-,.,-
COc1ccc(S(=O)(=O)NN(C)C)cc1N(C)S(=O)(=O)c1ccc(Cl)cc1,?,-,-,-
C#CCn1c(=NC(=O)c2ccc(Br)s2)sc2cccc(OC)c21,?,-,1.4µM,-
COc1cc(=O)n2c(c1C(=O)N(C)Cc1nonc1C)CCN(C(=O)c1cc(C)ccc1C)CC2,.,-,.,-
O=C(NN=C(c1ccccc1)c1ccccn1)c1ccccc1,.,?,-,2µM
CCN(CC)S(=O)(=O)c1cccc(C(=O)N/N=C/c2cccc(O)c2O)c1,-,?,-,10µM
CCc1nc2cc(C(=O)NC3CCS(=O)(=O)C3)cc(NC(=O)c3ccccc3OC)c2n1C (stereo not drawn),.,-,.,-
CCn1c(-c2ccccc2F)nc2cc(NC(C)=O)cc(C(=O)N(C)Cc3cn(C)nc3C)c21,.,-,.,-
N#CC1=C(N)SC(N)=C(C#N)C1c1cccc(Oc2ccccc2)c1,-,-,25.1µM,-
Cc1cc(Nc2cccc(C(F)(F)F)c2)nc2ccc(NC(=O)c3cccc(Cl)c3)cc12,-,-,.,-
Cc1onc(-c2c(F)cccc2Cl)c1C(=O)NCc1ccccc1,-,.,-,.
C[C@H](CO)N1C[C@H](C)[C@@H](CN(C)S(=O)(=O)c2ccc(F)cc2)Oc2ccc(NS(=O)(=O)c3ccc(F)cc3)cc2C1=O,.,-,-,-
CC(C)c1ccc(C(=O)C[N+]2(C)CCOCC2)cc1,.,-,.,-
SMILES,AmpC inh detg,Vaccinia Venus,AmpC inh no detg,VACV mCherry inh
COc1ccccc1NC1=C(N2CCCCC2)C(=O)c2ccccc2C1=O,-,10µM,-,?
Cc1cccc(Cn2c(N(C)CCO)nc3c2c(=O)[nH]c(=O)n3C)c1,?,.,11µM,.
CCOC(=O)c1c(N)n(CCCOC(=O)c2ccco2)c2nc3ccccc3nc12,-,10µM,-,?
CCN1CCN(Cc2ccc(NC(=O)c3cc(NC(=O)C(=O)c4c[nH]c5ccccc45)cc(OC)c3)cc2C(F)(F)F)CC1,-,10µM,-,?
Cc1ncoc1C(=O)N1CCOc2ccc(CN3CCN(c4ccccn4)CC3)cc2C1,.,-,.,-
CCN(CC)c1ccc(-c2nnc(SCC(=O)N(CCOC)c3c(N)n(CC(C)C)c(=O)[nH]c3=O)o2)cc1,-,?,-,8.9µM
CCOC(=O)C1C2C=CC3(CN(c4ccc(Cl)c(F)c4)C(=O)C13)O2 (stereo not drawn),-,-,-,-
CCN(CC)c1ccc(/C=N/NC(=O)c2cccc(S(=O)(=O)N3CCOCC3)c2)c(O)c1,?,?,-,1.8µM
COCC(=O)Nc1cc(C(=O)NC2C3CC4CC2CC(O)(C4)C3)cc2nc(-c3ccccc3)n(C)c12 (stereo not drawn),.,-,.,-
CCc1cc2c(=O)c(-c3ccc4c(c3)OCO4)coc2c(CN(C)C)c1O,-,.,25µM,.
CC(C)c1oc(=O)cc2c1[C@@H](O)[C@H]1OC(=O)[C@@]3(C)CC[C@@H](O)[C@@]2(C)C13 (stereo partly drawn),-,4µM,-,?
O=C(NC1C=CS(=O)(=O)C1)c1sc2ccccc2c1Cl (stereo not drawn),-,?,-,10µM
CC[C@@H](C)CCCCC(=O)N[C@@H](CCNCS(=O)(=O)O)C(=O)N[C@H](C(=O)N[C@@H](CCNCS(=O)(=O)O)C(=O)N[C@H]1CCNC(=O)[C@H]([C@@H](C)O)NC(=O)[C@H](CCNCS(=O)(=O)O)NC(=O)[C@H](CCNCS(=O)(=O)O)NC(=O)[C@H](CC(C)C)NC(=O)[C@@H](CC(C)C)NC(=O)[C@H](CCNCS(=O)(=O)O)NC1=O)[C@@H](C)O,.,-,.,-
O=C(CC1Oc2ccccc2NC1=O)NCCCN1CCOCC1 (stereo not drawn),?,-,2.5µM,-
COC(=O)c1ccccc1NC(=O)c1noc2c1CCC2,?,-,-,-
COc1ccc(O)c(/C=N/NC(=S)NCCc2ccccc2)c1,-,?,-,?
Cc1cnc(CNc2nc(-c3ccc(N(C)C)cc3)nc3ccccc23)cn1,.,?,.,11µM
C=CS(=O)(=O)N(Cc1ccccc1)[C@H](CO)CC(C)C,.,1.12µM,.,?
CC(=O)n1c(Cl)c(NC(=O)CCl)c2ccccc21,?,?,-,10µM
O=C1NC(=O)N(Cc2ccccc2Cl)C(=O)/C1=C/c1cccs1,-,?,20µM,-
O=C(NCCc1nc2ccccc2[nH]1)/C(=C/c1ccc2c(c1)OCO2)NC(=O)c1ccccc1,-,-,10µM,-
CCOC(=O)c1cc2c(ccn2C)n1CC(=O)N1CCN(c2ccccc2)CC1,32µM,-,-,-
Oc1ccc(/C=N/N(Cc2ccccc2)c2ccccc2)c(O)c1O,-,-,18µM,-
Cc1ccc(CSc2nc3cccnc3n2Cc2ccc(C(=O)NC3CCCCC3)cc2)cc1,-,11µM,.,?
CNC(=O)Nc1ccc(C(=O)N/N=C\C23CC[C@@H](O)CC2(O)CC[C@@H]2[C@@H]3CCC3(C)C(C4=CC(=O)OC4)CCC23O)cc1 (stereo partly drawn),-,?,-,13µM
CCC1(C2CCN(Cc3ccc(OC)cc3)CC2)NC(=O)N(CC2COc3ccccc3O2)C1=O (stereo not drawn),.,-,.,-
Cc1cnc(SCc2ccccn2)nc1C1CCCN(C(=O)c2ccc3[nH]c(C)c(C)c3c2)C1 (stereo not drawn),.,-,.,?
CCCCNC(=O)Oc1c(Br)cc2sc(=O)oc2c1Br,45µM,.,?,.
CC(=NNC(=S)N1CCN(c2ccccn2)CC1)c1ccccn1,.,-,.,-
Cc1[nH]n(-c2ncc(-c3ccccc3)s2)c(=O)c1C(c1ccc(Cl)cc1)C(C#N)C#N (stereo not drawn),-,-,32µM,-
